The panel holds about 79,000 compounds, 15% with a hit somewhere; the sample as a whole holds those more often. Active and inactive are the calls of the source. Rule as the data show it: active = growth inhibition above about 70%; inactive = the rest.
How the values were obtained:
[1] = NCI Yeast Anticancer Drug Screen. Data for the rad52 strain (AID 147);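 also: 0% = growth of vehicle-treated control cultures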; details: S. cerevisiae rad52 mutant growth inhibition, active compounds read high
Outline: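 Screen used a yeast mutant impaired in DNA repair. After compound exposure, growth was measured. Values reflect inhibition compared with vehicle-treated cells.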

[2] = NCI Yeast Anticancer Drug Screen. Data for the wt1 strain (AID 149);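 also: 0% = growth of vehicle-treated wt1 cultures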; details: S. cerevisiae wt1 strain (SPY 50644) growth inhibition, active compounds read high
Outline: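 wt1 strain grown with compound or vehicle; inhibition taken from the growth difference.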

[3] = NCI Yeast Anticancer Drug Screen. Data for the rad50EPP+ strain (AID 151);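 also: 0% = growth of vehicle-treated control cultures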; details: S. cerevisiae rad50 mutant strain, active compounds read high
Outline: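 Exposing the rad50EPP+ strain to each compound, growth was compared with vehicle-only cultures to give inhibition.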

[4] = NCI Yeast Anticancer Drug Screen. Data for the mgt1 strain (AID 153); details: S. cerevisiae mgt1 mutant growth inhibition, active compounds read high
Outline: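 Genetically defined yeast (mgt1) treated with compound; inhibition of growth expressed against vehicle-treated controls.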

[5] = NCI Yeast Anticancer Drug Screen. Data for the rad50 strain (AID 155);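 also: 0% = growth of vehicle-only cultures of the same strain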; details: S. cerevisiae rad50 strain growth inhibition, active compounds read high
Outline: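 DNA repair mutant yeast, compound exposure, growth read-out; inhibition is taken relative to vehicle.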

[6] = NCI Yeast Anticancer Drug Screen. Data for the mec2-1 strain (AID 157); details: S. cerevisiae mec2-1 strain, active compounds read high
Outline: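 Readout is yeast growth inhibition, normalised to vehicle-treated controls, in the mec2-1 strain exposed to compound.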

[7] = NCI Yeast Anticancer Drug Screen. Data for the rad14 strain (AID 159);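 also: 0% = growth of vehicle-treated control cultures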; details: S. cerevisiae rad14 strain growth inhibition, active compounds read high
Outline: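 DNA repair-defective yeast, compound-exposed; % growth inhibition derived by comparison with vehicle-treated controls.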

[8] = NCI Yeast Anticancer Drug Screen. Data for the sgs1 mgt1 strain (AID 161);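 also: 0% = growth of cultures given vehicle only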; details: S. cerevisiae sgs1 mgt1 strain, active compounds read high
Outline: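 Growth of a repair-deficient yeast mutant was monitored after compound treatment and expressed as inhibition relative to vehicle-treated cultures.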

[9] = NCI Yeast Anticancer Drug Screen. Data for the CLN2oe strain (AID 163);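 also: 0% = growth of vehicle-only control cultures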; details: S. cerevisiae CLN2oe strain, active compounds read high
Outline: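 Values reflect how much compound exposure reduced yeast growth, referenced to vehicle-exposed cells. Assay organism is a strain with a defined genetic change affecting cell-cycle control.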

[10] = NCI Yeast Anticancer Drug Screen. Data for the cln2 rad14 strain (AID 165);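 also: 0% = growth equal to vehicle treated cultures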; details: S. cerevisiae cln2 rad14 strain, active compounds read high
Outline: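 Relative to vehicle controls, growth inhibition of compound-treated cln2 rad14 yeast was recorded.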

[11] = NCI Yeast Anticancer Drug Screen. Data for the bub3 strain (AID 167); details: S. cerevisiae bub3 mutant strain, active compounds read high
Outline: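 In this screen, a yeast mutant lacking normal mitotic checkpoint function is challenged with compound. Relative growth versus vehicle gives the inhibition value.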

[12] = NCI Yeast Anticancer Drug Screen. Data for the wt2 strain (AID 169);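 also: 0% = growth of vehicle-treated yeast cultures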; details: S. cerevisiae wt2 strain growth inhibition, active compounds read high
Outline: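 Values express reduction in yeast growth under compound treatment, referenced to vehicle-treated cells.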

[13] = NCI Yeast Anticancer Drug Screen. Data for the mlh1 strain (AID 171);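 also: 0% = growth of vehicle-treated control cultures of the same strain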; details: S. cerevisiae mlh1 strain growth inhibition, active compounds read high
Outline: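 Steps: expose the defined-mutant yeast strain to compound; expose a parallel culture to vehicle; measure growth; express compound effect as inhibition relative to the vehicle culture.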

[14] = NCI Yeast Anticancer Drug Screen. Data for the sgs1 strain (AID 173);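 also: 0% = growth of vehicle-only control cultures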; details: S. cerevisiae sgs1 mutant, active compounds read high
Outline: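 Treat defined-mutant yeast with compound; measure growth; calculate inhibition relative to vehicle-treated cells.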

[15] = NCI Yeast Anticancer Drug Screen. Data for the mlh1 rad18 strain (AID 175); details: S. cerevisiae mlh1 rad18 strain growth inhibition, active compounds read high
Outline: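 Test agents were incubated with a yeast strain of defined genotype (DNA damage repair defect). Inhibition of growth was derived by comparison with vehicle-exposed cultures.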

[16] = NCI Yeast Anticancer Drug Screen. Data for the rad18 strain (AID 177); details: S. cerevisiae rad18 mutant growth inhibition, active compounds read high
Outline: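 A genetically defined yeast mutant impaired in DNA damage repair was treated with test compounds, then its growth was measured against cultures receiving vehicle alone.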

[17] = at 5.0 µM (retest, dose inferred, filed as 0.5)
[18] = at 50.0 µM (retest, dose inferred, filed as 5.0)

Measured: growth inhibition

C=C(CN(C)C)C(=O)c1cc(C)ccc1C
active: [1]; at 11.0 µM 85% | [1]; at 33.0 µM 99% | [1]; at 100.0 µM 99% | [2]; at 33.0 µM 98% | [2]; at 100.0 µM 99% | [3]; at 33.0 µM 80% | [3]; at 100.0 µM 98% | [4]; at 11.0 µM 80% | [4]; at 33.0 µM 99% | [4]; at 100.0 µM 99% | [5]; at 11.0 µM 83% | [5]; at 33.0 µM 98% | [5]; [18] 99% | [5]; at 50.0 µM 99.4% | [5]; at 100.0 µM 99% | [6]; at 11.0 µM 86% | [6]; at 33.0 µM 99% | [6]; [18] 99% | [6]; at 50.0 µM 99.4% | [6]; at 100.0 µM 99% | [7]; at 11.0 µM 80% | [7]; at 33.0 µM 99% | [7]; at 100.0 µM 99% | [8]; [18] 99% | [8]; at 50.0 µM 99.5% | [9]; at 33.0 µM 98% | [9]; at 100.0 µM 98% | [10]; [18] 99% | [10]; at 50.0 µM 99.2% | [11]; at 11.0 µM 90% | [11]; at 33.0 µM 99% | [11]; [18] 99% | [11]; at 50.0 µM 98.8% | [11]; at 100.0 µM 99% | [12]; at 11.0 µM 75% | [12]; at 33.0 µM 99% | [12]; at 100.0 µM 99% | [13]; at 11.0 µM 89% | [13]; at 33.0 µM 99% | [13]; at 100.0 µM 99% | [14]; at 11.0 µM 86% | [14]; at 33.0 µM 99% | [14]; at 100.0 µM 99% | [15]; [18] 99% | [15]; at 50.0 µM 99.2% | [16]; at 11.0 µM 86% | [16]; at 33.0 µM 98% | [16]; at 100.0 µM 99%
inactive: [1]; at 1.2 µM 5% | [1]; at 3.7 µM 32% | [2]; at 1.2 µM 8% | [2]; at 3.7 µM 23% | [2]; at 11.0 µM 56% | [3]; at 1.2 µM 1% | [3]; at 3.7 µM 9% | [3]; at 11.0 µM 32% | [4]; at 1.2 µM 2% | [4]; at 3.7 µM 19% | [5]; at 1.2 µM 4% | [5]; at 3.7 µM 23% | [5]; [17] 24% | [6]; at 1.2 µM 17% | [6]; at 3.7 µM 38% | [6]; [17] 5% | [7]; at 1.2 µM 9% | [7]; at 3.7 µM 21% | [8]; [17] 50% | [9]; at 1.2 µM 10% | [9]; at 3.7 µM 22% | [9]; at 11.0 µM 40% | [10]; [17] 7% | [11]; at 1.2 µM 5% | [11]; at 3.7 µM 28% | [11]; [17] 61% | [12]; at 1.2 µM 3% | [12]; at 3.7 µM 16% | [13]; at 1.2 µM 12% | [13]; at 3.7 µM 32% | [14]; at 1.2 µM 16% | [14]; at 3.7 µM 40% | [15]; [17] 61% | [16]; at 1.2 µM 16% | [16]; at 3.7 µM 37%

O=[N+]([O-])/C=C/c1ccc2ccccc2c1
active: [1]; at 3.7 µM 72% | [1]; at 11.0 µM 100% | [1]; at 33.0 µM 100% | [1]; at 100.0 µM 99% | [2]; at 11.0 µM 99% | [2]; at 33.0 µM 100% | [2]; at 100.0 µM 100% | [3]; at 3.7 µM 98% | [3]; at 11.0 µM 99% | [3]; at 33.0 µM 99% | [3]; at 100.0 µM 99% | [4]; at 11.0 µM 100% | [4]; at 33.0 µM 100% | [4]; at 100.0 µM 99% | [5]; at 3.7 µM 95% | [5]; at 11.0 µM 100% | [5]; at 33.0 µM 100% | [5]; [18] 90% | [5]; at 50.0 µM 99.1% | [5]; at 100.0 µM 99% | [6]; at 3.7 µM 89% | [6]; at 11.0 µM 100% | [6]; at 33.0 µM 100% | [6]; [18] 96% | [6]; at 50.0 µM 99.2% | [6]; at 100.0 µM 97% | [7]; at 3.7 µM 71% | [7]; at 11.0 µM 99% | [7]; at 33.0 µM 99% | [7]; at 100.0 µM 100% | [8]; [18] 95% | [8]; at 50.0 µM 99.3% | [9]; at 11.0 µM 99% | [9]; at 33.0 µM 99% | [9]; at 100.0 µM 99% | [10]; [17] 98% | [10]; [18] 93% | [10]; at 50.0 µM 98.2% | [11]; [17] 98% | [11]; at 11.0 µM 99% | [11]; at 33.0 µM 99% | [11]; [18] 94% | [11]; at 50.0 µM 98.8% | [11]; at 100.0 µM 99% | [12]; at 11.0 µM 100% | [12]; at 33.0 µM 100% | [12]; at 100.0 µM 99% | [13]; at 11.0 µM 100% | [13]; at 33.0 µM 100% | [13]; at 100.0 µM 100% | [14]; at 3.7 µM 98% | [14]; at 11.0 µM 100% | [14]; at 33.0 µM 100% | [14]; at 100.0 µM 100% | [15]; [18] 93% | [15]; at 50.0 µM 98.8% | [16]; at 11.0 µM 99% | [16]; at 33.0 µM 100% | [16]; at 100.0 µM 99%
inactive: [1]; at 1.2 µM 28% | [2]; at 1.2 µM -1% | [2]; at 3.7 µM 7% | [3]; at 1.2 µM 67% | [4]; at 1.2 µM -1% | [4]; at 3.7 µM 61% | [5]; at 1.2 µM 33% | [5]; [17] 1% | [6]; at 1.2 µM 2% | [6]; [17] 33% | [7]; at 1.2 µM 11% | [8]; [17] -35% | [9]; at 1.2 µM 4% | [9]; at 3.7 µM 53% | [11]; at 1.2 µM 6% | [11]; at 3.7 µM 61% | [12]; at 1.2 µM -5% | [12]; at 3.7 µM 18% | [13]; at 1.2 µM 1% | [13]; at 3.7 µM 38% | [14]; at 1.2 µM 23% | [15]; [17] -256% | [16]; at 1.2 µM 6% | [16]; at 3.7 µM 48%

O=CC=C(c1ccccc1)c1ccccc1
inactive: [1]; at 1.2 µM -2% | [1]; at 3.7 µM 0% | [1]; at 11.0 µM -9% | [1]; at 33.0 µM 8% | [2]; at 1.2 µM -3% | [2]; at 3.7 µM 3% | [2]; at 11.0 µM -4% | [2]; at 33.0 µM 10% | [3]; at 1.2 µM 20% | [3]; at 3.7 µM 18% | [3]; at 11.0 µM 26% | [3]; at 33.0 µM 43% | [4]; at 1.2 µM -10% | [4]; at 3.7 µM -6% | [4]; at 11.0 µM 2% | [4]; at 33.0 µM 10% | [5]; at 1.2 µM 8% | [5]; at 3.7 µM 5% | [5]; [17] 41% | [5]; at 11.0 µM 4% | [5]; at 33.0 µM 11% | [5]; at 50.0 µM 39.6% | [6]; at 1.2 µM 4% | [6]; at 3.7 µM 0% | [6]; [17] 51% | [6]; at 11.0 µM 0% | [6]; at 33.0 µM 20% | [6]; at 50.0 µM -13.3% | [7]; at 1.2 µM 7% | [7]; at 3.7 µM -2% | [7]; at 11.0 µM 3% | [7]; at 33.0 µM 10% | [8]; [17] -9% | [9]; at 1.2 µM 16% | [9]; at 3.7 µM 5% | [9]; at 11.0 µM 13% | [9]; at 33.0 µM 20% | [10]; [17] 36% | [10]; at 50.0 µM 39.1% | [11]; at 1.2 µM -11% | [11]; at 3.7 µM -13% | [11]; [17] 30% | [11]; at 11.0 µM -32% | [11]; at 33.0 µM -10% | [11]; at 50.0 µM 40.6%
active: [1]; at 100.0 µM 95% | [2]; at 100.0 µM 98% | [3]; at 100.0 µM 83% | [4]; at 100.0 µM 98% | [5]; [18] 86% | [5]; at 100.0 µM 98% | [6]; [18] 93% | [6]; at 100.0 µM 98% | [7]; at 100.0 µM 98% | [8]; [18] 97% | [8]; at 50.0 µM 80% | [9]; at 100.0 µM 98% | [10]; [18] 99% | [11]; [18] 98% | [11]; at 100.0 µM 98%
